# PubChem BioAssay
# The source made the active and inactive calls. Cut-off read from the data, not from the text of the source: active = inhibition above about 28%; inactive = the rest.
# Assay: StAR promoter reporter inhibitors, counter-screen for LRH-1 inverse agonist project, cell-based, luminescence, high throughput (AID 651611)
# Settings: StAR promoter luciferase reporter counterscreen, at 3.6 µM, hits give high values
row,Compound,inhibition
1,CCc1c(O)nc(SCC(=O)Nc2ccc(OC)cc2)n(C2CCCCC2)c1=O,13.3% (inactive)
2,CCCCCCCCn1c2c(c(=N)c3ccccc31)CCC2,78.5% (active)
3,O=C1C=C(N2CCCCCC2)C2(CCCCC2)O1,4.6% (inactive)
4,O=C(CSC1=NC2(CCCCCC2)N=C1c1ccccc1)Nc1ccc2c(c1)OCCO2,8.01% (inactive)
5,O=C(c1ccc([N+](=O)[O-])o1)N1CCN(c2nc3c(Cl)cccc3s2)CC1,10.8% (inactive)
6,CS(=O)(=O)N1CCN(c2ccc(NC(=O)CSc3nnc(-c4ccco4)o3)cc2)CC1,4.74% (inactive)
7,COc1cccc(-c2cc(NC=O)c3ncc(-c4ccc(C(C)=O)cc4)n3c2)c1,45.1% (active)
8,Cc1ccccc1C(=O)NC1CCN(CC(=O)Nc2ccc(Br)cc2)CC1,5.55% (inactive)
9,O=C(c1ccc([N+](=O)[O-])s1)N1CCN(c2ncccn2)CC1,1.48% (inactive)
10,O=C(CSc1ncnc2c1cnn2-c1ccccc1)Nc1ccc2c(c1)OCO2,11% (inactive)
11,COc1ccc2nc(N3CCN(C(=O)c4ccc([N+](=O)[O-])o4)CC3)sc2c1,0.52% (inactive)
12,Cc1nnsc1C(=O)NC1CCCc2c1cnn2-c1ccc(F)cc1F (stereo not given),19.6% (inactive)
13,CN(C)S(=O)(=O)c1cccc(CSCc2cccc(S(=O)(=O)N(C)C)c2)c1,7.72% (inactive)
14,O=C(CSc1n[nH]c(-c2ccccc2)n1)Nc1ccc(F)cc1F,5.84% (inactive)
15,Cc1c(Cl)cccc1NC(=O)CS(=O)(=O)c1ccccc1,13.4% (inactive)
16,O=C(CSc1nnnn1C1CCCC1)Nc1ccc2c(c1)OCCO2,-0.49% (inactive)
17,COc1ccc2c(c1)CCN(C(=O)CCl)C2C1C(=O)CCCC1=O (stereo not given),10.2% (inactive)
18,CCOC(=O)C1CCCN(S(=O)(=O)c2ccc(S(=O)(=O)N(CC)CC)cc2)C1 (stereo not given),18.1% (inactive)
19,COCC(C)n1c(-c2ccc3c(c2)NC(=O)CO3)csc1=Nc1ccc(OC(F)F)cc1 (stereo not given),10.3% (inactive)
20,COc1ccc(NC(=O)CSc2n[nH]c(-c3ccccn3)n2)cc1,2.28% (inactive)

row,Compound,inhibition
1,COc1ccc(C(=O)C(C)Oc2cccc(NC(=O)c3cccc([N+](=O)[O-])c3)c2)cc1 (stereo not given),1.27% (inactive)
2,COc1cccc(C(C)(O)c2nc(-c3cccc(C#N)c3)cs2)c1 (stereo not given),19.6% (inactive)
3,O=[N+]([O-])c1ccc(/C=N/n2c(CO)nc3ccccc32)s1,16.3% (inactive)
4,O=C(Nc1cccc2ccccc12)c1ccc([N+](=O)[O-])o1,27.4% (inactive)
5,CCOc1ccc(NC(=O)CSc2nc3[nH]ncc3c(=O)[nH]2)cc1,8.84% (inactive)
6,NC(=S)N/N=C/c1ccc(C(F)(F)F)cc1,-1.87% (inactive)
7,COc1ccccc1Nc1nc(NCCCCO)nc(N2CCCC2)n1,10.5% (inactive)
8,Cc1ccc(NC(=O)c2ccc([N+](=O)[O-])o2)c(C)c1,11.1% (inactive)
9,O=C(Nc1nc(-c2cccs2)cs1)c1ccc([N+](=O)[O-])o1,-1.18% (inactive)
10,S=C(Nc1cccnc1)Nc1cccc2cnccc12,9.29% (inactive)
11,CCOC(=O)c1ccc(N=Cc2cnc(N)nc2N)cc1,-7.89% (inactive)
12,COc1ccc(NC(=O)CN2C(=O)NC(C)(c3ccc(C)cc3)C2=O)c([N+](=O)[O-])c1 (stereo not given),9.06% (inactive)
13,CC(C)(C)c1ccc(C(=O)Nc2ccc(C(=O)NCc3cccnc3)cc2)cc1,82.1% (active)
14,Cc1ccc2c(c1)N(C)/C(=C/c1cccc[n+]1C)S2,28% (active)
15,Cc1cccc(C)c1NC(=O)C(c1ccc(C(F)(F)F)cc1)n1c(=O)c(-c2cc3ccccc3[nH]2)nc2ccccc21 (stereo not given),13.9% (inactive)
16,COc1ccc2c(/C=C/c3cc[n+](C)cc3)c[nH]c2c1,28.7% (active)
17,CCOc1ccc(NC(=O)COC(=O)C2COc3ccccc3O2)cc1 (stereo not given),-6.6% (inactive)
18,Cc1cc(C(=O)NC2CCCc3c2cnn3-c2cccc(C)c2C)n(C)n1 (stereo not given),33.4% (active)
19,COc1ccc(NC(=O)CN2C(=O)NC3(CCCC3)C2=O)cc1Cl,2.83% (inactive)
20,Oc1c(Cl)cc(CN2CCOCC2)c2cccnc12,4.86% (inactive)
